PubChem BioAssay (NCI)
The panel holds about 83,000 compounds, 20% with a hit somewhere; the sample as a whole holds those more often.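 Plates (96-well) were seeded with cells, treated with compound at one concentration, and incubated for 48 hours before percent growth was determined.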

Experiments:
Assay in all cases: NCI-60 one-dose screen, 48 h (100 = growth as untreated, 0 = no growth, -100 = all killed); active means growth percent below 10; inactive means the rest
[1] = tested on: HT29 colon; conditions: 10 µM unless noted
[2] = tested on: SNB-75 CNS; conditions: 10 µM unless noted
[3] = tested on: SNB-19 CNS; conditions: 10 µM unless noted
[4] = tested on: U251 CNS; conditions: 10 µM unless noted
[5] = tested on: PC-3 prostate; conditions: 10 µM unless noted
[6] = tested on: SK-MEL-5 melanoma; conditions: 10 µM unless noted
[7] = tested on: UACC-62 melanoma; conditions: 10 µM unless noted
[8] = tested on: LOX IMVI melanoma; conditions: 10 µM
[9] = tested on: EKVX NSCLC; conditions: 10 µM unless noted
[10] = tested on: SN12C renal; conditions: 10 µM unless noted
[11] = tested on: UO-31 renal; conditions: 10 µM unless noted
[12] = tested on: TK-10 renal; conditions: 10 µM unless noted
[13] = tested on: ACHN renal; conditions: 10 µM unless noted
[14] = tested on: CAKI-1 renal; conditions: 10 µM unless noted
[15] = tested on: A498 renal; conditions: 10 µM unless noted
[16] = tested on: MOLT-4 leukemia; conditions: 10 µM unless noted
[17] = tested on: SK-MEL-28 melanoma; conditions: 10 µM unless noted
[18] = tested on: SK-MEL-2 melanoma; conditions: 10 µM unless noted
[19] = tested on: CCRF-CEM leukemia; conditions: 10 µM unless noted

Measured: growth

N#CC1(O)CCCCC1
inactive: [1] 104% | [2] 49.2% | [3] 108% | [4] 94.7% | [5] 95.2% | [6] 106% | [7] 106% | [8] 91.7% | [9] 101% | [10] 110% | [11] 85.6% | [12] 102% | [13] 106% | [14] 92.5% | [15] 87.9% | [16] 102%

CC(=O)C1C(=O)C(=O)N(c2ccc(Cl)c(Cl)c2)C1=O (configuration not stated)
inactive: [1] 107% | [2] 78.3% | [3] 107% | [4] 101% | [5] 96.9% | [6] 107% | [7] 101% | [8] 94.4% | [17] 103% | [18] 111% | [9] 92.1% | [10] 97.4% | [11] 95.2% | [12] 107% | [13] 97.8% | [14] 93.4% | [15] 118% | [19] 115% | [16] 91.5%

COc1cc(OC)c2cc(C(=O)c3ccc(C#N)cc3)c(=O)oc2c1
inactive: [1] 104% | [2] 85.5% | [3] 88.5% | [4] 105% | [6] 97.6% | [7] 91.8% | [17] 99.5% | [18] 103% | [9] 110% | [10] 81.6% | [11] 84.7% | [12] 97.7% | [13] 95.2% | [14] 84.6% | [15] 99.1% | [19] 101% | [16] 103%

CCOC(=N)CC(=O)Nc1cccc(C)c1Cl
inactive: [1] 116% | [2] 86% | [3] 109% | [4] 103% | [5] 93.6% | [6] 94.9% | [7] 93.9% | [8] 93% | [17] 105% | [18] 118% | [9] 109% | [10] 98.6% | [11] 70.5% | [12] 113% | [13] 105% | [14] 93.7% | [19] 109% | [16] 108%

Cc1ccc(/C=N/NC(N)=S)s1
inactive: [1] 110% | [2] 91.2% | [3] 103% | [4] 102% | [5] 92.2% | [7] 102% | [8] 101% | [17] 113% | [18] 102% | [9] 96% | [10] 99% | [11] 90.5% | [12] 105% | [13] 103% | [14] 92% | [15] 95.2% | [19] 100% | [16] 99.4%

FC(F)(F)c1cc(NC2=NCCN=C(Nc3cc(C(F)(F)F)cc(C(F)(F)F)c3)SS2)cc(C(F)(F)F)c1
inactive: [1] 49% | [2] 71.5% | [3] 56.5% | [4] 23.3% | [5] 17.1% | [6] 50.2% | [7] 35.6% | [8] 50.5% | [17] 74.7% | [10] 47.2% | [11] 35.1% | [12] 58.4% | [13] 43.5% | [14] 48.1% | [15] 58% | [19] 28.8% | [16] 51.2%

Cc1cc(Cc2ccccc2)c(O)c(Cc2ccccc2)c1
inactive: [1] 104% | [2] 75.5% | [3] 102% | [4] 86.5% | [5] 88.3% | [6] 98.6% | [7] 71.4% | [8] 80.7% | [18] 111% | [9] 112% | [10] 79.7% | [11] 64.6% | [12] 98.8% | [13] 92.9% | [14] 80.5% | [15] 98.6% | [19] 98.2% | [16] 64.6%

C/C(O)=C(/C=N/C(=S)Nc1ccccc1)C(=O)Nc1ccccc1C
inactive: [1] 105% | [2] 92.4% | [3] 93.9% | [4] 95.4% | [5] 86.5% | [6] 93.9% | [7] 79.4% | [8] 94.4% | [17] 110% | [18] 114% | [9] 96.6% | [10] 94.8% | [11] 89.7% | [12] 110% | [13] 103% | [14] 101% | [15] 86.1% | [19] 90.9% | [16] 96.9%
